From PubChem BioAssay (NCATS)
Records with an inconclusive call do not appear. Calls of active or inactive are those of the source. Unless noted, the call rests on the fitted dose curve; in most records, active means well fitted curve in either direction with a large enough effect (not every such curve was filed as active); inconclusive means small, poorly fitted or top-dose-only effect, or another doubt; inactive means flat fitted curve, though single readings scatter.

Tests used:
[1] = biological target: Lysosomal acid glucosylceramidase (Homo sapiens) (UniProt P04062); test: Glucocerebrosidase-p2 (AID 348; in the data active means potency below about 10 µM; further: potency means the concentration at half of the fitted maximal effect); settings: purified GBA, blue fluorogenic substrate, 40 min
Procedure, shortened: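 Normal human glucocerebrosidase (0.2 nM) with blue fluorogenic substrate (80 uM final) in citrate/phosphate pH 5.9 with 10mM sodium taurocholate, 0.01% tween-20; 40 min RT, NaOH/glycine stop; fluorescence Ex 365/Em 440; AC50 from a titration from 0.6 nM upwards.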

[2] = AP1 Signaling Pathway (AID 357); settings: ME-180 AP-1-bla reporter, EGF-induced, beta-lactamase ratio, 5 h; at 7.69 µM (top of the series) unless noted;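 further: ME-180 reporter cells stimulated with EGF at its EC50 level; on the % scale 0 is the no-effect control and ±100 the full control effect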
Procedure, shortened: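 AP-1-bla ME-180 cells, Opti-MEM + 0.5% dialyzed FBS, plated overnight 37 °C. Cpd titration + EC50 EGF, 5 h 37 °C. CCF4 2.5 h RT; ex 405, em 460/530 ratio → %activity, AC50.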

[3] = biological target: Cytochrome P450 1A2 (Homo sapiens) (UniProt P05177); test: p450-cyp1a2 (AID 410; calls by dose curve; further: potency means the concentration at half of the fitted maximal effect;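 on activity change, negative = inhibition: -100% = full effect of reference inhibitor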); settings: recombinant CYP1A2, luciferin-ME demethylation, luminescence; series mostly up to 57 µM
Procedure, shortened: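 Read-out is luminescence from luciferin produced by CYP1A2 demethylation of Luciferin-ME (100uM, at Km). Detection reagent stopped the 60 min NADPH-dependent reaction; signals were normalized to 57 uM furafylline.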

[4] = NFAT Signaling Pathway (AID 444); settings: Jurkat NFAT-bla M1, carbachol, beta-lactamase ratio, 5 h; at 7.69 µM (top of the series) unless noted;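 further: carbachol stimulus at about its EC50 of 1 µM final; on the % scale 0 is the no-effect control and ±100 the full control effect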
Procedure, shortened: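 Read-out: CCF4 FRET ratio (460 nm/530 nm) after 1 h RT dye loading, used for %activity and AC50 from titration series. Cells: Jurkat NFAT-β-lactamase/M1 line, treated with compound plus 1 uM carbachol for 5 h, 37 °C.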

[5] = Stat Signaling Pathway (AID 446); settings: ME-180 SIE beta-lactamase reporter, IL-6 stimulated, 5 h; at 7.69 µM (top of the series) unless noted;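 further: ME-180 cervical cancer cells given 40 pM IL-6 alongside compound; SIE-controlled beta-lactamase reporter measured as 460/530 nm FRET emission ratio; on the % scale 0 is the no-effect control and ±100 the full control effect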
Procedure, shortened: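 Emission at 460 and 530 nm (excitation 405 nm) reports SIE-controlled beta-lactamase in ME-180 cells. Cells received compound with 40 pM IL-6 for 5 hrs at 37 C; data scaled between 300 pM IL-6 and 125 nM JAK-inhibitor controls.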

[6] = biological target: Glucocorticoid receptor (Homo sapiens) (UniProt P04150); test: GR-EFC Redistribution (AID 451; calls by dose curve; further: potency means the concentration at half of the fitted maximal effect); settings: CHO-K1 GR-EFC translocation, beta-gal luminescence, 2 h
Procedure, shortened: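 Translocation of GR-ED fusion to nuclear EA restores b-gal, read by luminescence after 1 h room-temperature detection. Engineered CHO-K1 biosensor cells, 1,000/well, exposed 2 h at 37 C to titrations up to 46 uM final.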

[7] = biological target: Mitogen-activated protein kinase 10 (Mus musculus) (UniProt Q61831); test: JNK3 AlphaScreen Assay (AID 530); settings: JNK3 lysate, c-Jun phosphorylation; series mostly up to 57.1 µM;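 further: kinase came from lysate of stimulated human HepG2 cells; signal reports phosphorylation of biotinylated GST-cJun 1-79 at Ser73 with 10 µM ATP; on the % scale 0 is the no-effect control and ±100 the full control effect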
Procedure, shortened: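 Kinase buffer: 20 mM Tris-HCl pH 7.6, 10 mM MgCl2, 1 mM DTT, 0.1 mM Na3VO4, 0.01% Tween-20; ATP 10 uM. Substrate biotin-GST-cJun(1-79), enzyme from activated HepG2 lysates. Detection by Ser73 phospho-antibody AlphaScreen.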

[8] = biological target: 3',5'-cyclic-AMP phosphodiesterase 4B (Homo sapiens) (UniProt Q07343); test: qHTS Assay for Inhibitors of PDE-IV (AID 607; active means well fitted activation curve with a large enough effect in the main read-out, with a control signal flat, not every such curve was filed as active; further: % of control where 0% means no effect); settings: HEK293 ACTOne CNG channel cells, membrane potential fluorescence; series mostly up to 22.9 µM
Procedure, shortened: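 The readout is membrane depolarisation from a cAMP-sensing CNG channel, detected with a potential dye at ex 535/em 590. Cells were HEK293-derived (endogenous PDE-IV) at 1000 cells/well, titrated up to 22.9 uM final.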

[9] = biological target: Cytochrome P450 2C19 (Homo sapiens) (UniProt P33261); test: qHTS Assay for Inhibitors and Substrates of Cytochrome P450 2C19 (AID 899; active means well fitted curve in the direction sought with a large enough effect; an effect the other way counts as inactive or inconclusive; further: on the % scale 0 is the no-effect control and ±100 the full control effect; nearly all actives have a fitted effect of over 60% in size); settings: recombinant CYP2C19, luciferin-H EGE luminescence; series mostly up to 57.1 µM
Procedure, shortened: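 Luminescence readout of luciferin formed from 10uM Luciferin-H EGE (KM level) by 5 nM CYP2C19 in 50mM KPO4. 60 min NADPH-driven reaction at 37C after 10 min compound preincubation; data scaled to 57uM ketoconazole inhibition.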

[10] = qHTS Assay for Lipid Storage Modulators (AID 1519; calls by dose curve); settings: Drosophila S3 cells, BODIPY lipid droplet/cell ratio, laser cytometry, cells loaded with oleic acid; for activity change, negative = inhibition: at 57.5 µM (top of the series)
Procedure, shortened: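 Cells seeded at 5,000 per well were treated with compounds over a concentration series and loaded with oleic acid (400 uM, as added). Lipid droplet fluorescence (488 nm excitation, 500-530 nm channel) was read by laser-scanning cytometry and normalized to 20 uM Triacsin C.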

[11] = Primary qHTS for small molecule stabilizers of the endoplasmic reticulum resident proteome: Secreted ER Calcium Modulated Protein (SERCaMP) assay (AID 1508630; active means well fitted curve in the direction sought with a large enough effect; an effect the other way counts as inactive or inconclusive; further: on the % scale 0 is the no-effect control and ±100 the full control effect); settings: SH-SY5Y GLuc-SERCaMP (Gaussia luciferase released on ER calcium loss) secretion, thapsigargin, luminescence; series mostly up to 38.4 µM
Procedure, shortened: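 The SH-SY5Y reporter protocol was run at 3 concentrations up to 38.3 uM (primary) or 11 concentrations (follow-up): 16 h compound, 100 nM thapsigargin for 4 h, then extracellular luciferase luminescence.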

[12] = qHTS Assay for Identification of Small Molecule Agonists for Hypoxia Response Element Signaling Pathway (AID 914; active means well fitted activation curve with a large enough effect in the signal ratio, with a control signal flat, not every such curve was filed as active; the % refers to the signal ratio; further: % of control where 0% means no effect); settings: ME-180 (cervical carcinoma) HRE-bla reporter, beta-lactamase ratio, CoCl2, 17 h; activation: stronger effect = higher value
Procedure, shortened: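 Cells were plated overnight, pin-dosed with compound in a titration series, co-stimulated with EC50 CoCl2 and incubated 17 hours at 37 degrees Celsius. CCF4 substrate was then loaded, and AC50 values came from the 460nm/530nm ratio.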

[13] = biological target: Cytochrome P450 3A4 (Homo sapiens) (UniProt P08684); test: qHTS Assay for Activators of Cytochrome P450 3A4 (AID 885; active means well fitted curve in the direction sought with a large enough effect; an effect the other way counts as inactive or inconclusive; further: nearly all actives have a fitted effect of over 65% in size); settings: recombinant CYP3A4, Luciferin-PPXE luminescence, 60 min; series mostly up to 57.1 µM
Procedure, shortened: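 Activators are scored by enhanced luminescence from CYP3A4 conversion of luciferin-PPXE (25uM, equal to KM) to luciferin, after 60 min at RT with an NADPH-regenerating system.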

[14] = biological target: Cytochrome P450 2D6 (Homo sapiens) (UniProt P10635); test: qHTS Assay for Inhibitors and Substrates of Cytochrome P450 2D6 (AID 891; active means well fitted curve in the direction sought with a large enough effect; an effect the other way counts as inactive or inconclusive; further: potency means the concentration at half of the fitted maximal effect; nearly all actives have a fitted effect of over 60% in size); settings: recombinant CYP2D6, luciferin-ME EGE luminescence; series mostly up to 57.1 µM
Procedure, shortened: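 Luminescent read-out of luciferin formed by 5 nM human CYP2D6 demethylating 30 uM Luciferin-ME EGE (Km level) over 60 min at room temperature after NADPH regeneration addition. Data normalized to full inhibition by 1.43 uM quinidine.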

[15] = measured here: cell count channel max response
[16] = measured here: lipid channel max response

3',5'-cyclic-AMP phosphodiesterase 4B (Homo sapiens), sequence (Q07343 whole entry, looked up): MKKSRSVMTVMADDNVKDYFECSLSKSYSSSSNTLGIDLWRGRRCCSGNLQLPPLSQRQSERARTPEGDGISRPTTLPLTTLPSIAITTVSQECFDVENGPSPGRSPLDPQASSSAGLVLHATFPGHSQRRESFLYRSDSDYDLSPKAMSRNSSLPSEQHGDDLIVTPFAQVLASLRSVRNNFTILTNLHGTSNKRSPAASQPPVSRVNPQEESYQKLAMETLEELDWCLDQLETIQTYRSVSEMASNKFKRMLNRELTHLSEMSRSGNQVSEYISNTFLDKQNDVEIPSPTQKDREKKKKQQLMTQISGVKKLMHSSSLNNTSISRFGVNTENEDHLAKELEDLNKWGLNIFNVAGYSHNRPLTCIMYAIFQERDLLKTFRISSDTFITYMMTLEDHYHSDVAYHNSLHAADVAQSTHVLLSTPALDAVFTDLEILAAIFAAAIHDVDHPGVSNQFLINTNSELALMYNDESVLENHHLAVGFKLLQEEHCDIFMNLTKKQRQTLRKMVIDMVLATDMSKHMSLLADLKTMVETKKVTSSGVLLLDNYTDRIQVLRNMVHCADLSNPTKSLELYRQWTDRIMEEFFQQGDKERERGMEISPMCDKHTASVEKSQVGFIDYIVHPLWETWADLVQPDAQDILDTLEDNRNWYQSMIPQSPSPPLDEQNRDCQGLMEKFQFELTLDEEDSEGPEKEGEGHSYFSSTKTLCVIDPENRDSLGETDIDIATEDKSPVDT
Lysosomal acid glucosylceramidase (Homo sapiens), sequence (P04062 whole entry, looked up): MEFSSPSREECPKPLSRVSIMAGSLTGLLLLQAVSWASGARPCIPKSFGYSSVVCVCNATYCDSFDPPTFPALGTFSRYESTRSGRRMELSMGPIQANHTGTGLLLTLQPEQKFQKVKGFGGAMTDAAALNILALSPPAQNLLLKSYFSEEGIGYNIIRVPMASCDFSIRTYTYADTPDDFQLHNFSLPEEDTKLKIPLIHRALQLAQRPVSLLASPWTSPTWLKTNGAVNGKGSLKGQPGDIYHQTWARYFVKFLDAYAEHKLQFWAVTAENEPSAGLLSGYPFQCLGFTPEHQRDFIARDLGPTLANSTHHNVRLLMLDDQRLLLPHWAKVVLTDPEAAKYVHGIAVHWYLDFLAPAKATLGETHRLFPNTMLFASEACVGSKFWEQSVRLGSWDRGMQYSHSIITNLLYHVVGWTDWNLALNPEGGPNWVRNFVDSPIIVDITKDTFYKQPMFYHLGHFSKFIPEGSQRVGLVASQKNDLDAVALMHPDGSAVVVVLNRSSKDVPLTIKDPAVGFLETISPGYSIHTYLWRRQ
Cytochrome P450 1A2 (Homo sapiens), sequence (P05177 whole entry, looked up): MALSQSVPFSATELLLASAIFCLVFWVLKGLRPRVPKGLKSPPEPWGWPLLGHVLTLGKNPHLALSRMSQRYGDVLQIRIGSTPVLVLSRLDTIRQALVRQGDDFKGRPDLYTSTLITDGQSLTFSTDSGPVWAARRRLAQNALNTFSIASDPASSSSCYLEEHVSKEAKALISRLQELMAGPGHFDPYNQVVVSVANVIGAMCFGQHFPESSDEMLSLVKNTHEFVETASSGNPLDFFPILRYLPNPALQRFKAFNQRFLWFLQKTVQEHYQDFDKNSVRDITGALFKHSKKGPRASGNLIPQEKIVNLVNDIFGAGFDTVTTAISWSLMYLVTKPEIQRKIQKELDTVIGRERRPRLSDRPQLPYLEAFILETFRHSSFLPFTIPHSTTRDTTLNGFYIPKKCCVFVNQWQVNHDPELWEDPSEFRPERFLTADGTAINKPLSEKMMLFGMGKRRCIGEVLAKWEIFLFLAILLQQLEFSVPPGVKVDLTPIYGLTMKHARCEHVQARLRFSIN
Glucocorticoid receptor (Homo sapiens), sequence (P04150 whole entry, looked up, the tested form may be a part): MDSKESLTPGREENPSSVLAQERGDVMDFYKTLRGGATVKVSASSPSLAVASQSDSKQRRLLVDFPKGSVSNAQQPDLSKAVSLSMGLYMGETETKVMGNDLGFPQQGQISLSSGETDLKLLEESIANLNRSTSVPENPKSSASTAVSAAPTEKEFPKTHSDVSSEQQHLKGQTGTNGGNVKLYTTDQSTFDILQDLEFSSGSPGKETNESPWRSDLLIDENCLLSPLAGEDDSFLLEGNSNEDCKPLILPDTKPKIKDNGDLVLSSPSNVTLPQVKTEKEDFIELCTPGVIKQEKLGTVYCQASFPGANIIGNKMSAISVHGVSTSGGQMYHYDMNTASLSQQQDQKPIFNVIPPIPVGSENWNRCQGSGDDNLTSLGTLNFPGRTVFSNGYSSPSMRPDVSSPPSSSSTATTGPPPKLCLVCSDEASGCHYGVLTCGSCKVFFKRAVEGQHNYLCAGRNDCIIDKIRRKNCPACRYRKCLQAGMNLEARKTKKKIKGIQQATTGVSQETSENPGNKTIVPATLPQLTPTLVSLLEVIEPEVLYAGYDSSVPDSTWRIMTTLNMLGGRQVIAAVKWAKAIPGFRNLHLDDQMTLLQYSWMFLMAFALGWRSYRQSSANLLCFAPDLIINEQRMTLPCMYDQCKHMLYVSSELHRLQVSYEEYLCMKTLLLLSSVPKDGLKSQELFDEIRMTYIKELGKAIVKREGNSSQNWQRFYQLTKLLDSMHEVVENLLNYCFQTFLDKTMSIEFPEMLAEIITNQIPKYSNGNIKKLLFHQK
Cytochrome P450 2D6 (Homo sapiens), sequence (P10635 whole entry, looked up): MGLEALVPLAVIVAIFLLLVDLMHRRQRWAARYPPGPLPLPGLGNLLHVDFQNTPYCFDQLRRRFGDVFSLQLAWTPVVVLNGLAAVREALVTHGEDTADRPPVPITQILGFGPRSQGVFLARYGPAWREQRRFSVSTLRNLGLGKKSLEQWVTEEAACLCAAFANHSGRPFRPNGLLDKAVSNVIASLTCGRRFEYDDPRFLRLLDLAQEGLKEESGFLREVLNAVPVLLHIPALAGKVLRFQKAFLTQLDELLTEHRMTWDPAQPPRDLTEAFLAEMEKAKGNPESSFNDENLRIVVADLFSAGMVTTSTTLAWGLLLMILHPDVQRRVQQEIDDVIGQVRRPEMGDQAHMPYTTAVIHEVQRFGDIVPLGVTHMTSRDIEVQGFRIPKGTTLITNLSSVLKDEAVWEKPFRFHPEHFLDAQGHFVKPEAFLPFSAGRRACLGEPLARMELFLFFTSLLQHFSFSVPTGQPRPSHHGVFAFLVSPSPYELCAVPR
Cytochrome P450 3A4 (Homo sapiens), sequence (P08684 whole entry, looked up): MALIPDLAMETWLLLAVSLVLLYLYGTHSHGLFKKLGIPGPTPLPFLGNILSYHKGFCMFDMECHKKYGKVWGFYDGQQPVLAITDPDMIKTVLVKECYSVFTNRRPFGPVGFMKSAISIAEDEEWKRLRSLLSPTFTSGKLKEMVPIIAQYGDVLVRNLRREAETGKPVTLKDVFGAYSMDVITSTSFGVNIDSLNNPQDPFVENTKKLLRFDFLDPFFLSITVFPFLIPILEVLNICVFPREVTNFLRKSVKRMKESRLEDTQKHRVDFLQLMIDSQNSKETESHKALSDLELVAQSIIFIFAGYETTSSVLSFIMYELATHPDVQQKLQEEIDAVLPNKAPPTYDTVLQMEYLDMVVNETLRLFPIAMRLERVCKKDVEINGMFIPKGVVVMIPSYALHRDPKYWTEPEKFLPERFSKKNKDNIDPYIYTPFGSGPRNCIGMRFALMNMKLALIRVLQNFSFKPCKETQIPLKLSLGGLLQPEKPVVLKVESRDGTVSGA
Cytochrome P450 2C19 (Homo sapiens), sequence (P33261 whole entry, looked up): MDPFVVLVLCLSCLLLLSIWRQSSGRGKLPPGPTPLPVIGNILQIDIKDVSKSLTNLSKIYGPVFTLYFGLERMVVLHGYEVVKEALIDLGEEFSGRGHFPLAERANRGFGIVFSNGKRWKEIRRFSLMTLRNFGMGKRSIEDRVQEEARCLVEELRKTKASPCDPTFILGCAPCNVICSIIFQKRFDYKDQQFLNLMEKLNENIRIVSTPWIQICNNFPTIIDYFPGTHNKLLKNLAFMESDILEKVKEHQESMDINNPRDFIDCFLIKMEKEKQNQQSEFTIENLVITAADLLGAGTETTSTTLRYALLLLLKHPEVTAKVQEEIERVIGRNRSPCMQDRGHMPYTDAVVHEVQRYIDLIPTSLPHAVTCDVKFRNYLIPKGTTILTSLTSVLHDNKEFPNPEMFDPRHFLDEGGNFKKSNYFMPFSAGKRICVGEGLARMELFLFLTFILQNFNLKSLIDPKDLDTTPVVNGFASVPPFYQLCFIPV

Structure (SMILES)	Potency [1]	activity change, negative = inhibition [2]	Potency [3]	activity change, negative = inhibition [4]	activity, negative = inhibition [5]	Potency [6]	outcome [7]	Potency [8]	Potency [9]	activity change, negative = inhibition [10]	max response [10, 15]	max response [10, 16]	Potency [11]	activation [12]	Potency [13]	Potency [14]
CC(=O)N1CCC2(CC1)CN(c1ccccc1)C2	> 11.4 µM (inactive)	10.4% (inactive)	inactive	3.05% (inactive)	10.3% (inactive)	> 46 µM (inactive)	inactive	inactive	inactive	6.65% (inactive)	16.4%	26.6%	inactive			
O=C(c1csnn1)N1CCC2(CC1)CN(c1ccccc1)C2	> 11.4 µM (inactive)	-4.3% (inactive)	inactive	-3.86% (inactive)	4.17% (inactive)	> 46 µM (inactive)	inactive	inactive		4.49% (inactive)	13.3%	20.7%	inactive	-12.1% (inactive)		
COc1ccc(NC(=O)N2CCCC3(CCNCC3)C2)cc1	> 11.4 µM (inactive)	-1.83% (inactive)	inactive	1.68% (inactive)	5.73% (inactive)	> 46 µM (inactive)	inactive	inactive	inactive	4.28% (inactive)	-5.9%	0.941%	inactive		inactive	
N#Cc1ccc(CN2CCCC3(CCN(C(=O)c4cccc(F)c4)CC3)C2)cc1	> 11.4 µM (inactive)	19.4% (inactive)	inactive	-65.7% (active)	-5.26% (inactive)	> 46 µM (inactive)	inactive	inactive		2.12% (inactive)	15%	19.8%	inactive	-15.7% (inactive)	inactive	
CC(=O)N1CCC2(CCCN(C(c3ccccc3)c3ccccc3)C2)CC1	> 11.4 µM (inactive)	-12.2% (inactive)	15.8 µM (active)	28.1% (inactive)	17.6% (inactive)	> 46 µM (inactive)	inactive	inactive		6.41% (inactive)	3.3%	12.6%	inactive			7.94 µM (active)
COCC(=O)N1CCC[C@@]2(CCN(Cc3ccccc3OC)C2)C1	> 11.4 µM (inactive)	-5.37% (inactive)	inactive	7.38% (inactive)	-1.88% (inactive)	> 46 µM (inactive)	inactive	inactive		3.26% (inactive)	0.0589%	5.61%	inactive	-5.2% (inactive)		6.31 µM (active)
